The text below walks through data of PubChem BioAssay (NCI).

This is part of a sample that, as a whole, favours compounds with a hit. Of some 83,000 tested, about 20% had one in any assay.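 Percent growth is the endpoint: 0 to 100 indicates growth inhibition (40 means 60% inhibition), 0 means no net growth, and negative values indicate cell death.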 A number with no mark means an inactive call. Active and inactive are the calls of the source. How the source made its calls: active means growth percent below 10; inactive means the rest.

Test in all cases: NCI-60 one-dose screen, 48 h (100 = growth as untreated, 0 = no growth, -100 = all killed)
In one experiment the test system is SK-MEL-2 melanoma. Particulars: 10 µM unless noted.
The next experiment relates to EKVX NSCLC. The conditions noted are these: 10 µM unless noted.
In another experiment the test system is SN12C renal. The conditions noted are these: 10 µM unless noted.
Another experiment relates to UO-31 renal. Particulars: 10 µM unless noted.
The subject of the next experiment is ACHN renal. Particulars: 10 µM unless noted.
Another experiment relates to CAKI-1 renal. The conditions noted are these: 10 µM.
A further experiment relates to A498 renal. Particulars: 10 µM unless noted.
The test system of another experiment is CCRF-CEM leukemia. Particulars: 10 µM unless noted.
The subject of a further experiment is MOLT-4 leukemia. Particulars: 10 µM unless noted.
The test system of another experiment is SR leukemia. Particulars: 10 µM unless noted.
A further experiment concerns RPMI-8226 leukemia. Particulars: 10 µM unless noted.
Another experiment has as its system OVCAR-8 ovarian. The conditions noted are these: 10 µM unless noted.
A further experiment deals with OVCAR-5 ovarian. The conditions noted are these: 10 µM unless noted.
In the next experiment the test system is OVCAR-4 ovarian. The conditions noted are these: 10 µM unless noted.
A further experiment deals with SK-OV-3 ovarian. The conditions noted are these: 10 µM unless noted.
The test system of the next experiment is IGROV1 ovarian. Particulars: 10 µM unless noted.
In the next experiment the test system is OVCAR-3 ovarian. The conditions noted are these: 10 µM unless noted.
Another experiment has as its system HS 578T breast. The conditions noted are these: 10 µM unless noted.
In a further experiment the test system is NCI/ADR-RES ovarian. Particulars: 10 µM unless noted.

`CCCCOc1nc2ccc(Cl)cc2cc1/C=C/C(=O)/C=C/c1ccc(Cl)cc1`: the growth with SK-MEL-2 melanoma was 101%; with EKVX NSCLC, 83.7%; with SN12C renal, 92.1%; in the experiment on UO-31 renal, 66.9%; with ACHN renal, 81.5%; in the experiment on CAKI-1 renal it was 98.1%. The growth is 92.4% in the experiment with A498 renal; 76.2% in the experiment with CCRF-CEM leukemia; 71.5% in the experiment with MOLT-4 leukemia; 20.3% in the experiment on SR leukemia; 0.229% (active) in the experiment with RPMI-8226 leukemia; 70.2% in the experiment on OVCAR-8 ovarian. Moreover, the growth is 107% with OVCAR-5 ovarian; 91.5% in the experiment on OVCAR-4 ovarian; 92.5% in the experiment with SK-OV-3 ovarian; 45.8% with IGROV1 ovarian; 51.1% in the experiment on OVCAR-3 ovarian; 76.8% in the experiment on HS 578T breast. Further, in the experiment with NCI/ADR-RES ovarian, the growth is 100%.
Consider `O=C(NCCNc1nccc(-c2c(-c3cccc(O)c3)nc3sccn23)n1)c1ccccc1`, for which the growth in the experiment on SK-MEL-2 melanoma is 45.5%; in the experiment with EKVX NSCLC, 94.2%; with SN12C renal it was 66.4%; in the experiment with UO-31 renal, 87.7%; in the experiment on ACHN renal, 60.5%; in the experiment on CAKI-1 renal, 87.9%. In addition, the growth with A498 renal is 48%; in the experiment with CCRF-CEM leukemia it was 47.3%; in the experiment on MOLT-4 leukemia it was 67.1%; in the experiment with SR leukemia it was 68%; in the experiment with RPMI-8226 leukemia, 76.8%; in the experiment on OVCAR-8 ovarian it was 66.6%. Further, the growth was 90.6% in the experiment on OVCAR-5 ovarian; 98% in the experiment on OVCAR-4 ovarian; 65.1% in the experiment on SK-OV-3 ovarian; 57.4% in the experiment on IGROV1 ovarian; 92.3% with OVCAR-3 ovarian; 99.7% in the experiment on NCI/ADR-RES ovarian.
`CCC(CC(C)C)Nc1ccc(NC(CC)CC(C)C)cc1` (configuration not stated): the growth with SK-MEL-2 melanoma was 86.4%; in the experiment with EKVX NSCLC, 81.4%; in the experiment with SN12C renal, 96.3%; with UO-31 renal it was 93%; with ACHN renal it was 95.3%; with CAKI-1 renal, 99.1%. For the same compound, the growth is 94.1% with A498 renal; 10.4% with CCRF-CEM leukemia; 34.5% in the experiment with MOLT-4 leukemia; 48.9% in the experiment with SR leukemia; -5.42% (active) with RPMI-8226 leukemia; 87.6% in the experiment with OVCAR-8 ovarian. Moreover, the growth in the experiment on OVCAR-5 ovarian is 108%; in the experiment on OVCAR-4 ovarian it was 75.8%; in the experiment on SK-OV-3 ovarian, 94.4%; in the experiment with IGROV1 ovarian it was 83.9%; in the experiment with OVCAR-3 ovarian it was -6.06% (active); with NCI/ADR-RES ovarian, 96.6%.
Regarding `CC(C)(C)C(=O)/C=c1/[nH]c(=O)/c(=C/c2ccccc2O)s1`, the growth in the experiment with SK-MEL-2 melanoma was 67.6%; with EKVX NSCLC it was 61.1%; with SN12C renal, 58.2%; in the experiment with UO-31 renal, 67.4%; in the experiment with ACHN renal, 74.5%; with CAKI-1 renal, 81.1%. The growth is 55.6% in the experiment on A498 renal; 57.8% with CCRF-CEM leukemia; 60% in the experiment with RPMI-8226 leukemia; 66.9% in the experiment on OVCAR-8 ovarian; 86.9% in the experiment with OVCAR-5 ovarian; 67.3% in the experiment with OVCAR-4 ovarian. The growth is 81.4% with SK-OV-3 ovarian; 50.1% in the experiment with IGROV1 ovarian; 20.2% with OVCAR-3 ovarian; 71.7% in the experiment on HS 578T breast; 47.1% in the experiment with NCI/ADR-RES ovarian.
On to `FC(F)(F)c1cn(CC2CNC2)c2ncnc(Cl)c12`, for which the growth in the experiment with SK-MEL-2 melanoma was 103%; in the experiment with EKVX NSCLC it was 109%; with SN12C renal, 102%; in the experiment with UO-31 renal, 102%; in the experiment on ACHN renal it was 104%; with A498 renal it was 112%. Moreover, the growth was 86.7% in the experiment with CCRF-CEM leukemia; 89.9% in the experiment with MOLT-4 leukemia; 87% with SR leukemia; 105% with RPMI-8226 leukemia; 92.2% with OVCAR-8 ovarian; 112% in the experiment with OVCAR-5 ovarian. Moreover, the growth with OVCAR-4 ovarian is 110%; with SK-OV-3 ovarian, 108%; with IGROV1 ovarian it was 105%; in the experiment on OVCAR-3 ovarian, 103%; with HS 578T breast, 105%.
Consider `CCOC(=O)n1cnc2c(Cl)ncnc21`, for which the growth in the experiment on SK-MEL-2 melanoma is 154%; with EKVX NSCLC, 106%; in the experiment on SN12C renal, 119%; with UO-31 renal, 97%; in the experiment with ACHN renal, 108%; with CAKI-1 renal it was 89.8%. For the same compound, the growth with A498 renal is 86%; in the experiment on CCRF-CEM leukemia it was 109%; in the experiment on MOLT-4 leukemia, 106%; in the experiment with SR leukemia, 110%; with RPMI-8226 leukemia it was 116%; in the experiment on OVCAR-8 ovarian, 65%. The growth with OVCAR-4 ovarian is 107%; in the experiment on SK-OV-3 ovarian, 94.2%; with OVCAR-3 ovarian, 112%; with HS 578T breast, 138%; in the experiment with NCI/ADR-RES ovarian it was 246%.
Consider `Nc1nccc2c1ccn2-c1ccc(NC(=O)c2ccc(N3CCOCC3)c(C(F)(F)F)c2)cc1`, for which the growth in the experiment with SK-MEL-2 melanoma is 35.3%; with EKVX NSCLC it was 36.7%; in the experiment on SN12C renal, 48.8%; in the experiment on UO-31 renal, -41.2% (active); in the experiment with ACHN renal it was 24.3%; in the experiment with CAKI-1 renal, -25.3% (active). Further, the growth with A498 renal was -9.64% (active); in the experiment with CCRF-CEM leukemia it was 18.5%; in the experiment with MOLT-4 leukemia, -3.7% (active); in the experiment on SR leukemia, 14.9%; in the experiment on OVCAR-8 ovarian it was 28%; in the experiment on OVCAR-5 ovarian, 14.2%. Besides, the growth in the experiment on OVCAR-4 ovarian is 77.4%; with SK-OV-3 ovarian it was 48.4%; in the experiment with IGROV1 ovarian it was 35.8%; with OVCAR-3 ovarian, 46%; in the experiment on NCI/ADR-RES ovarian, 49.3%.
For `O=C(Nc1ccc(-n2ccc3c(NC(=O)c4ccccc4)nccc32)cc1)Nc1ccc(Cl)c(Cl)c1`, the growth with SK-MEL-2 melanoma was -42.4% (active); in the experiment on EKVX NSCLC, 39.5%; in the experiment with SN12C renal it was 10.7%; in the experiment with UO-31 renal it was -61.4% (active); in the experiment on ACHN renal, 2.67% (active); in the experiment with CAKI-1 renal, -57.7% (active). Further, the growth in the experiment with A498 renal was 68.2%; with CCRF-CEM leukemia it was -34.6% (active); in the experiment with MOLT-4 leukemia it was 9.08% (active); in the experiment on SR leukemia it was -30.3% (active); in the experiment with RPMI-8226 leukemia, -49.6% (active); with OVCAR-8 ovarian, -45% (active). In addition, the growth is 50% in the experiment with OVCAR-5 ovarian; -4.39% (active) in the experiment with OVCAR-4 ovarian; 59.7% in the experiment on SK-OV-3 ovarian; 4.31% (active) with IGROV1 ovarian; -34.4% (active) with NCI/ADR-RES ovarian.
Regarding `Oc1ccccc1/C=N/c1ccccn1`, the growth in the experiment with SK-MEL-2 melanoma was 97.8%; in the experiment on EKVX NSCLC, 112%; in the experiment on SN12C renal it was 116%; in the experiment with UO-31 renal it was 92.1%; in the experiment on ACHN renal, 106%; in the experiment with CAKI-1 renal it was 104%. Besides, the growth with A498 renal is 89.5%; in the experiment on CCRF-CEM leukemia, 116%; with MOLT-4 leukemia, 102%; in the experiment on SR leukemia it was 104%; in the experiment on RPMI-8226 leukemia it was 78%; in the experiment on OVCAR-8 ovarian it was 95%. The growth with OVCAR-4 ovarian is 106%; in the experiment with SK-OV-3 ovarian, 99.6%; in the experiment on OVCAR-3 ovarian, 111%; in the experiment on HS 578T breast, 143%; in the experiment with NCI/ADR-RES ovarian, -97.1% (active).
